miR-122 inh: miR-122 suppressors via Renilla sensor increase, primary screen, cell-based, Huh7 psiCHECK-miR122, Renilla luciferase, single point; activation, % at 12.5 µM; AID 623901, 2012; 48 h; hit rate 0.14% among 340,000;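 active means mean activation of 30% or more, with every replicate also reaching 30%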;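 further: 0% = median of neutral control wells and 100% = median of positive control wells; higher luciferase signal means stronger suppression of miR-122 activity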
An asterisk follows results filed as active. This is one part of a sample in which hits are shown more often than they occur.

SMILES	miR-122 inh
Cc1cc(C(C)(C)CC(C)(C)C)ccc1OCCOCC[N+](C)(C)Cc1ccccc1	58*
COCC(=O)Nc1ccc2c(c1)C(=O)N(C)C[C@@H](OC)[C@@H](C)CN(C(=O)COC)[C@@H](C)CO2	-2
CO[C@@H]1CN(C)C(=O)c2ccc(NS(=O)(=O)c3ccc(C)cc3)cc2OC[C@H](C)N(C)C[C@@H]1C	1
COc1ccccc1N/C(=N/S(=O)(=O)c1ccc(C)cc1)c1ccccc1	-135
CCCN(C)C[C@@H]1Oc2cc(Br)ccc2S(=O)(=O)N([C@@H](C)CO)C[C@@H]1C	4
C[C@H](CO)N1C[C@H](C)[C@@H](CN(C)C(=O)C2CC2)Oc2cc(-c3ccc(C#N)cc3)ccc2S1(=O)=O	0
C[C@H]1CN([C@@H](C)CO)C(=O)c2cc(C#Cc3ccc(F)cc3)cnc2O[C@@H]1CN(C)CC1CCOCC1	-7
COCC(=O)N(C)C[C@H]1Oc2cc(-c3ccccc3F)ccc2S(=O)(=O)N([C@@H](C)CO)C[C@H]1C	55*
C[C@H](CO)N1C[C@H](C)[C@H](CN(C)S(=O)(=O)c2cn(C)cn2)Oc2ncc(C#Cc3cccc(F)c3)cc2C1=O	11
C[C@@H]1CN([C@H](C)CO)S(=O)(=O)c2ccc(-c3ccc(C(=O)N(C)C)cc3)cc2O[C@@H]1CN(C)C	4
COC(=O)c1nn(-c2ccccc2)c(Sc2ccc(Cl)cc2)c1/C=N/O	36*
CN(C)CCNc1nc2sc3c(c2c(=O)n1CCc1ccccc1)CCCCC3	32*
Cc1ccc(-c2ccc3c(c2)O[C@H](CN(C)C(=O)NC(C)C)[C@@H](C)CN([C@H](C)CO)S3(=O)=O)cc1	1
C[C@H](CO)N1C[C@H](C)[C@H](CN(C)Cc2ccc(C(=O)O)cc2)Oc2ncc(-c3ccc(C(=O)N(C)C)cc3)cc2C1=O	3
Cc1ccc(-c2cnc3c(c2)C(=O)N([C@@H](C)CO)C[C@H](C)[C@H](CN(C)Cc2ccccc2F)O3)cc1	0
C[C@H](NC(=O)C[C@@H]1CC[C@H]2[C@H](COc3ccc(NS(=O)(=O)c4ccc(Cl)cc4)cc3C(=O)N2C)O1)c1ccccc1	37*
CC(=O)N1[C@@H](CO)[C@H](c2ccccc2)[C@@H]1CNC(=O)CN1CCOCC1	-108
C[C@@H]1CN([C@@H](C)CO)C(=O)c2cc(C#Cc3ccccn3)cnc2O[C@@H]1CN(C)C(=O)c1cnccn1	5
CCN1CCN(Cc2ccc(NC(=O)c3cc(NC(=O)c4cc5cccc(OC)c5o4)cc(OC)c3)cc2C(F)(F)F)CC1	31*
COc1cccc(C#Cc2ccc3c(c2)O[C@@H](CN(C)C(C)=O)[C@H](C)CN([C@H](C)CO)S3(=O)=O)c1	3
CNC[C@@H]1Oc2cc(C#C[C@@H](C)O)ccc2S(=O)(=O)N([C@@H](C)CO)C[C@H]1C	1
CNC[C@H]1Oc2cc(C#CC3CCCCC3)ccc2S(=O)(=O)N([C@H](C)CO)C[C@@H]1C	42*
Cc1noc(C)c1NC(=O)N(C)C[C@@H]1Oc2ncc(Br)cc2C(=O)N([C@H](C)CO)C[C@@H]1C	-5
CCCNC(=O)N(C)C[C@@H]1Oc2cc(Br)ccc2S(=O)(=O)N([C@H](C)CO)C[C@@H]1C	6
COc1ccc(OC)c(Nc2cc(C)nc3nc(C)nn23)c1	-107
SMILES	miR-122 inh
CCOC1=C2[C@H](c3cccc(Cl)c3)N(S(=O)(=O)c3ccc(C)cc3)C[C@H]2n2c(=O)n(-c3ccccc3)c(=O)n2C1	-90
CCCC(=O)Nc1ccc2c(c1)C(=O)N(C)C[C@H](OC)[C@@H](C)CN[C@@H](C)CO2	4
CC(=O)c1cccc(NC(=O)NCc2cccs2)c1	-103
O=C(c1ccccc1)N1C[C@H]2[C@@H](c3ccccc31)[C@@H](CO)N2C(=O)c1cccc(F)c1	-100
CC(C)CC#Cc1cnc2c(c1)C(=O)N([C@H](C)CO)C[C@@H](C)[C@H](CN(C)C(=O)C1CCCCC1)O2	3
C[C@H]1CN([C@@H](C)CO)S(=O)(=O)c2ccc(-c3cncnc3)cc2O[C@H]1CN(C)Cc1cncnc1	5
CCCC(O)C#Cc1cnc2c(c1)C(=O)N([C@H](C)CO)C[C@H](C)[C@H](CN(C)C(=O)Nc1ccc(F)cc1)O2 (stereo partly drawn)	3
CCC(=O)N1C[C@H](C)[C@H](OC)CN(C)C(=O)c2ccc(NC(=O)C3CCCCC3)cc2OC[C@H]1C	1
Cc1ccc2c(CN3CCCc4ccccc43)cc(=O)oc2c1C	-147
CC(=O)N1[C@H](CNC(=O)C2CC2)[C@H](c2ccc(-c3ccccc3)cc2)[C@@H]1CO	-150
C[C@H](CO)N1C[C@H](C)[C@@H](CN(C)Cc2ccncc2)Oc2ccc(NC(=O)Nc3cccc4ccccc34)cc2CC1=O	-98
C[C@H](CO)N1C[C@H](C)[C@@H](CN(C)S(=O)(=O)c2ccc(F)cc2)Oc2ncc(C#CC3(O)CCCC3)cc2C1=O	1
C[C@H](CO)N1C[C@H](C)[C@@H](CN(C)C(=O)C2CCOCC2)Oc2ncc(/C=C/c3ccccc3)cc2C1=O	-5
C[C@H](CO)N1C[C@H](C)[C@@H](CN(C)Cc2ccccn2)Oc2ncc(C#Cc3ccccc3)cc2C1=O	9
O=C(Nc1ccc(OC(F)F)cc1)Nc1cccc(C(F)(F)F)c1	44*
C[C@H](CO)N1C[C@H](C)[C@@H](CN(C)C(=O)c2ccncc2)Oc2cc(C#Cc3ccncc3)ccc2S1(=O)=O	13
C[C@@H]1CN([C@H](C)CO)S(=O)(=O)c2ccc(C#CC3CC3)cc2O[C@@H]1CN(C)C(=O)c1cccc(F)c1	44*
COc1ccccc1NS(=O)(=O)c1cc(NC(=S)NCC2CCCO2)ccc1C (stereo not drawn)	-99
O=S(=O)(/N=C(/Nc1ccc(Cl)c(S(=O)(=O)Nc2ccccc2Cl)c1)c1ccc(F)cc1)c1ccccc1	-168
Cc1cc(C)cc(NS(=O)(=O)c2ccc3c(c2)C(C)(C)C(=O)N3C)c1	-107
C[C@H](CO)N1C[C@H](C)[C@@H](CN(C)CC2CCCCC2)Oc2c(NC(=O)C3CC3)cccc2C1=O	-114
CCCC#Cc1ccc2c(c1)O[C@@H](CN(C)C(=O)NCCC)[C@H](C)CN([C@@H](C)CO)S2(=O)=O	-3
CC1CCCC(NS(=O)(=O)c2ccc3c(c2)OCCO3)C1C (stereo not drawn)	-112
C[C@@H]1CN([C@@H](C)CO)C(=O)c2cc(/C=C/c3ccccc3)cnc2O[C@H]1CN(C)C(=O)c1ccncc1	1
CCCOc1ccc(S(=O)(=O)NCCN2CCOCC2)c2ccccc12	-199
SMILES	miR-122 inh
CN1[C@@H](CO)[C@@H]2c3ccccc3N(C(=O)Nc3cc(F)ccc3F)C[C@@H]21	33*
COc1ccc(-c2cnc3c(c2)C(=O)N([C@H](C)CO)C[C@@H](C)[C@H](CN(C)Cc2ccccn2)O3)cc1	-3
C[C@H](CO)N1C[C@H](C)[C@@H](CN(C)Cc2cccnc2)Oc2cc(C#C[C@@H](C)O)ccc2S1(=O)=O	-1
C[C@H](CO)N1C[C@H](C)[C@H](CN(C)C(=O)CN(C)C)Oc2cc(C#CCC3CCCC3)ccc2S1(=O)=O	3
CCCCOc1ccc(S(=O)(=O)Nc2ccc(NC(C)=O)cc2)cc1	-205
C[C@@H]1CN([C@H](C)CO)S(=O)(=O)c2ccc(/C=C/c3ccccc3)cc2O[C@@H]1CN(C)C(=O)c1ccccc1	20
C/C=C/c1ccc2c(c1)O[C@H](CN(C)S(=O)(=O)c1ccccc1)[C@H](C)CN([C@@H](C)CO)S2(=O)=O	-268
Cc1ccc(S(=O)(=O)NCCC(=O)Oc2ccc3ccc(=O)oc3c2)cc1	-237
C[C@@H]1CN([C@@H](C)CO)C(=O)c2cc(/C=C/c3ccccc3)cnc2O[C@H]1CN(C)Cc1ccccc1F	-19
COc1cccc(C#Cc2ccc3c(c2)O[C@@H](CN(C)C(=O)c2ccccn2)[C@H](C)CN([C@@H](C)CO)S3(=O)=O)c1	-11

High-throughput results: PubChem, Broad Institute
